Consider 52 molecules from ChEMBL document CHEMBL4513216, “Probing the Open Global Health Chemical Diversity Library for Multistage-Active Starting Points for Next-Generation Antimalarials” (ACS Infect Dis, 2020).

About 8,600 (12%) of roughly 69,000 compounds showed an effect of 50% or more. Only a selection was taken, and strong results are over-represented in it overall.

The subject of this assay is Plasmodium berghei. The experiment in a line: Screen against P. berghei liver stage (PbLuc), transformed with Luciferase, at 10uM. The assay is classed as functional, HepG2. The following applies: tested at 10 uM.
Take `Cc1cc(C)n(Cc2ccc(-c3noc(C(=O)NCCCO)n3)cc2)n1`: the INHIBITION was found to be 33%.

On to `CCN1CCN(C(=O)c2nc(C)n(-c3ccccc3Cl)n2)CC1`, for which the INHIBITION came to 50.4%. The figure for `CN1CCC(CCNC(=O)c2ccc(N(C)S(C)(=O)=O)cc2Cl)CC1` is 8.47%; for `COCc1noc(CN2CCCCC2CCc2cccs2)n1` (configuration not stated) it is 51.2%. In the case of `COCCOC1CCN(C(=O)NCc2coc3ccccc23)CC1`, the INHIBITION is reported as 46.1%.

As to `O=C(c1ccc[nH]1)N1CCCC2(CCCN2Cc2cccnc2)C1` (configuration not stated), the INHIBITION worked out at 12.1%. The figure for `COCCN1C(=O)[C@@H]2CC[C@H]1CN(c1nccc(C)n1)C2` is -39.2%. For `CCCC1(CO)CCCN(Cc2nccs2)C1` (configuration not stated) the value was 81.6%; for `COc1cccc(CN2CC(=O)N(c3ccccc3C)CC2C)c1OC` (configuration not stated), 17.8%. For `Cc1noc(C(C)N2CCN(c3ccc(C#N)cn3)CC2)n1` (configuration not stated) the value was -5.78%; for `CCNC(=O)[C@@H]1C[C@H](N)CN1C(=O)CCc1ccccc1Cl`, -6.83%; for `O=C1[C@H]2CN(CC3CC3)C[C@H]2CN1Cc1cccc(F)c1`, 39.8%.

`Cc1nn(C)c(N(C)C)c1CNCc1cccc(Br)c1`: the INHIBITION amounted to -22.1%. For `O=C1NCC2(CCCN(Cc3ccccc3OCCO)C2)O1` (configuration not stated) the value was 44.3%. For `O=S(=O)(Nc1ccc2c(c1)OCCO2)N1CCCCC1` the value was 8.44%; for `Cc1nnc(NC(=O)NCc2ccc(N3CCOCC3)nc2)s1`, -43.6%; for `Nc1nc2c(c(N3CCCC(OCc4ccccn4)C3)n1)CCNCC2` (configuration not stated), 59.4%. For `Cc1c(COc2ccccc2)cccc1NC(=O)N1CC[C@H](O)C1` the value was 26.9%; for `CCn1ccnc1CN1CCCC(CO)(CCCc2ccccc2)C1` (configuration not stated), 3.68%; for `CNC(=O)C1(c2cnccn2)CCCN1C(=O)c1ccc(F)cc1` (configuration not stated), 3.91%. In the case of `O=S(=O)(c1cccc(F)c1)N1CC[C@H]2[C@H]1CCN2c1ncccn1`, the INHIBITION is on record as -12.4%. For `COc1cc(NCc2c(C)noc2C)c(OC)cc1Cl` the value was 28.7%; for `Cc1cncc(C(=O)N2CCCC(O)(CN(C)C)CC2)c1` (configuration not stated), -5.78%; for `CCS(=O)(=O)N1CCC2(CCCN(Cc3ccc(F)c(F)c3)C2=O)C1` (configuration not stated), 39.4%. Take `CCC(CNC1CCN(C(C)=O)CC1)Oc1ccccc1Cl` (configuration not stated): the INHIBITION was 42%.

Turning to `CN1CCN(Cc2cn3c(n2)CNCC3)CC1`, the INHIBITION was 36.4%.

Take `Cn1ccnc1CN1CCCC1Cn1cccn1` (configuration not stated): the INHIBITION stood at -14%. The figure for `Cc1cc(NC(=O)CN2CCC(N3CCNC3=O)CC2)on1` is -71.2%; for `COc1cccc(-c2noc(C3CCN(Cc4cccs4)C3)n2)c1` (configuration not stated) it is 49.6%; for `CCN1CCC2(CC1)CC(NC(=O)NC)c1cc(C)ccc12` (configuration not stated) it is -25%. The figure for `N#Cc1c(Cl)nsc1NCc1cccnc1OC1CCCC1` is 85.9%. The figure for `Cc1cc(CN2Cc3ccccc3CC2c2nnc(C)o2)no1` (configuration not stated) is 7.67%; for `O=C(c1ccco1)N1CCn2cc(CN3CCCC3)nc2C1` it is 25.2%; for `CN(CC(=O)Nc1ccc(Br)cn1)C(=O)C(C)(C)C` it is -17.6%.

Take `C=C(C)CSc1nnc(CCNC(=O)OC(C)(C)C)o1`: the INHIBITION is recorded as -0.532%. Take `Cc1cnc(NC(=O)N2CCCC2)s1`: the INHIBITION was -1.58%.

Take `CC1CCCN(Cc2c(C3CC3)[nH]c3ncccc23)C1` (configuration not stated): the INHIBITION is 19.6%. For `O=C(NCC1Cn2nnc(-c3cccc(F)c3)c2CO1)c1ccc[nH]1` (configuration not stated), the INHIBITION is 9.63%. On to `Cc1nn(C)c(C)c1C1CCCN1CC(=O)Nc1ccc(Cl)cn1` (configuration not stated), for which the INHIBITION is -48.4%. As to `CCn1ccnc1-c1nccn1-c1ccccc1CN1CCOCC1`, the INHIBITION amounted to 58.3%. The figure for `COCCNC(=O)c1nnc2ccc(N3CCOCC3)cc2n1` is 54%. In the case of `COCCN1C[C@@H](C)[C@@]2(COCCN(C(=O)c3cnc(C)cn3)C2)C1`, the INHIBITION was 8.57%. For `O=C(COc1cccc(Cl)c1)N1CCOCC1c1ncon1` (configuration not stated) the value was 7.12%; for `CC(C)N1CCC(C(=O)N2CCCN(c3ccccc3)CC2)CC1`, 33.9%. For `CN(C)c1ccc2c(c1)CN(C(=O)c1c[nH]cn1)C2c1cnco1` (configuration not stated) the value was 76.3%; for `CC(C)[C@H]1CN(Cc2ccccn2)C[C@@H]1NS(=O)(=O)C1CC1`, 67.5%. With `CCc1nc(NS(=O)(=O)c2cc(C)ccc2F)no1`, the INHIBITION is reported as -7.9%. Take `COC(=O)[C@H](CC(C)C)NC(=O)c1snnc1-c1ccc(OC)cc1`: the INHIBITION is on record as 24.1%. For `Cc1nn(C)c(N(C)C)c1CNCCS(C)(=O)=O` the value was -21.915%; for `Cc1ccc(NC(=O)N2CCOC(C(N)=O)C2)cc1C(F)(F)F` (configuration not stated), -14.3%; for `Cn1ccc(C2CCCCN2C(=O)c2cccc(Cn3cccn3)c2)n1` (configuration not stated), 15%. Regarding `CCOCCCC(=O)Nc1cc(C(N)=O)ccc1N1CCCCC1`, the INHIBITION is 72.1%.
